The entries come from a sample that favours hits as a whole.
PI4K2A inh: blocks human PI4K2A kinase activity; purified PI4K2A, ADP-Glo luminescence, 1 h; stronger effect = lower value; 420,000 tested, 0.13% active; activity change, negative = inhibition, % at 76.9 µM; in the data active = activity change below about -50%; inconclusive = mostly about -30% to -49%;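 note: -100% = wells without enzyme as full effect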
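ADP-Glo luminescence measured ADP generated by PI4K2A enzyme (4 ug/mL before mixing) with 1.2 mM PI substrate (pre-mix) and 300 microM ATP (pre-mix). Tris pH7.5 buffer with MgCl2, Triton X-100; 1 h reaction at ambient temperature.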
Tb PFK inh-1: inhibitors of T. brucei phosphofructokinase. O15648. T. brucei PFK, ADP-Glo luminescence. Potency, µM (series often up to 57.5 µM), inactives show at the top dose activity, negative = inhibition, most hits filed as inhibitors. 330,000 tested, 0.17% active. AID 485367;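 note: potency is the fitted concentration of half-maximal effect; 0% = uninhibited 1x PFK enzyme wells and -100% = no-enzyme wells; nearly all actives have a fitted effect of over 60% in size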
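In TEA buffer at pH 8.0 with 5 mM MgCl2, enzyme (1.25 nM) converted F6P (0.5 mM) and ATP (0.1 mM) for 45 min at room temperature. ADP product was read by luciferase luminescence.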
Tb PGK inh: inhibitors of T. brucei phosphoglycerate kinase; P07378; PGK/GAPDH coupled, Kinase-Glo luminescence, 60 min; Potency, µM (highest dose often 57.5 µM), for inactives: at the top dose activity change, negative = inhibition, most hits filed as inhibitors; 380,000 tested, 0.043% active; AID 602233; note: potency is the fitted concentration of half-maximal effect; % is set by controls: 0 for no effect and ±100 for the full control effect; nearly all actives have a fitted effect of over 60% in size
Target sequence (P07378 whole entry, looked up): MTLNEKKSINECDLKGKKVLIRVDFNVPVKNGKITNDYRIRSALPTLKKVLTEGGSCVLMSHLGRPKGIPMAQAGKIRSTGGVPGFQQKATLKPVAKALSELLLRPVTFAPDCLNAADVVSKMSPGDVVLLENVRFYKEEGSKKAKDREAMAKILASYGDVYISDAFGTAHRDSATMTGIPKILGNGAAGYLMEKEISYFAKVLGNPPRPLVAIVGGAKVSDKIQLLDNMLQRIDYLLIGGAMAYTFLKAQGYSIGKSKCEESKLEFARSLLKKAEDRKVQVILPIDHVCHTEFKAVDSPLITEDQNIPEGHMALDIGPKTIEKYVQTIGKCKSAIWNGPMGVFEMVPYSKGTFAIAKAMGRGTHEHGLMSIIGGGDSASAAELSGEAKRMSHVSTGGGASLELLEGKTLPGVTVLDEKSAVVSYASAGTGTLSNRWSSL
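Luminescent ATP detection (Kinase-Glo Plus) follows a 60-minute room-temperature incubation, with wells lacking PGK as controls. Buffer: 100 mM TEA (pH 7.6), 5 mM MgCl2, 0.01% Tween-20. Coupling enzyme GAPDH (100 nM final) supplies unstable 1,3-BPG in-well.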
PI5P4K alpha inh: inhibitors of human PI5P4K alpha. P48426. PI5P4Kalpha enzyme, ADP-Glo luminescence, 60 min; stronger effect = lower value. max response, %. 330,000 tested, 1.2% active. AID 652105; active = max response of -50% or lower; inconclusive = between -30% and -50%; inactive = -30% or higher; note: value at the top dose of about 77 µM; % is set by controls: 0 for no effect and ±100 for the full control effect
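ADP-Glo luminescence end-point after a 60 min room-temperature kinase reaction. PI5P4Kalpha and substrate in HEPES pH 7.4 buffer with EGTA, 0.1% CHAPS and 5% DMSO; ATP at 5 microM final.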
Pin1 inh: inhibitors of human Pin1. Q13526. Pin1 FP peptide displacement, HiFluor488, 10 min. Potency, µM (highest dose often 115 µM), for inactives: at the top dose activity, negative = inhibition, most hits filed as inhibitors. 390,000 tested, 0.009% active. AID 504891; active = well fitted inhibition curve with a large enough effect in the polarisation, with a control signal flat, not every such curve was filed as active; inconclusive = small, poorly fitted or top-dose-only effect, or effect the other way, or a change in a side signal; inactive = no such curve, though single readings can be large or run the other way; the % refers to the polarisation; note: potency is the fitted concentration of half-maximal effect; % is set by controls: 0 for no effect and ±100 for the full control effect
Target sequence (Q13526 whole entry, looked up): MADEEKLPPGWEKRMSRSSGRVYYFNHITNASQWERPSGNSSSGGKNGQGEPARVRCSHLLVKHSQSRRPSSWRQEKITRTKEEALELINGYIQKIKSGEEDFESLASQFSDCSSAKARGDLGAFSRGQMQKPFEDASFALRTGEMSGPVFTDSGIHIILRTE
TbPFK ATP: orthogonal confirmation of T. brucei phosphofructokinase inhibitors | Tb PFK enzyme, ATP depletion, Kinase-Glo Plus luminescence | 1,100 tested, 47% active | Potency, µM (series often up to 57.5 µM), inactives show at the highest dose inhibition | shares compounds with Tb PFK inh-1; calls by dose curve; note: potency is the fitted concentration of half-maximal effect; nearly all actives have a fitted effect of over 60% in size
Tb PFK inh-2: validation of T. brucei phosphofructokinase inhibitors; shares compounds with Tb PFK inh-1; 1,100 tested, 41% active; purified T. brucei PFK, ADP-Glo luminescence, 45 min; Potency, µM (titrated, usually from 57.5 µM), for the others: at the highest dose activity change, negative = inhibition, actives largely listed as inhibitors;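 note: potency is the fitted concentration of half-maximal effect; plate controls were full PFK enzyme control for no effect and no enzyme control for full effect; nearly all actives have a fitted effect of over 60% in size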
Active calls of the source: *; i = inactive; ? = inconclusive; . = not tested or not shown. Unless noted, calls come from the whole dose curve; as a rule, active = well fitted curve in the direction sought with a large enough effect; inconclusive = small, poorly fitted or top-dose-only effect, or another doubt; inactive = no such curve, though single readings can be large; an effect the other way counts as inactive or inconclusive.

SMILES | PI4K2A inh | Tb PFK inh-1 | Tb PGK inh | PI5P4K alpha inh | Pin1 inh | TbPFK ATP | Tb PFK inh-2
NC(=O)Nc1ccc(Cl)cc1 | 1 | 21µM* | i | 0 | -13% | 24µM* | 30µM*
O=C1c2c([N+](=O)[O-])cc([N+](=O)[O-])cc2S(=O)N1Cc1ccccc1 (configuration not stated) | -9 | 27µM* | -1% | -60* | -11% | 6% | -5%
Cc1cc(C(=O)CS(=O)(=O)c2ccc(F)cc2)cc(C)c1OC(=O)N(C)C | -6 | 1% | 3% | 3 | -1% | . | .
N#Cc1cc2c(nc1SCC(=O)Nc1ccc(Cl)cc1)C1CCN2CC1 | 1 | 0% | 5% | . | 0% | . | .
CCC(CC)C(=O)NC1CCSC1=O (configuration not stated) | 16 | 3% | 3% | 1 | -19% | . | .
COc1cccc(NP2(=O)OCC(C)([N+](=O)[O-])CO2)c1 (configuration not stated) | 1 | . | -1% | 27 | -14% | . | .
Cc1nn(Cc2ccccc2)c(Cl)c1C(=O)O | -1 | 1% | -9% | 1 | -4% | . | .
O=[N+]([O-])c1ccccc1CCl | -1 | -1% | i | 5 | 2% | . | .
Cc1nc(Cc2nnc(SCC(=O)N3CCN(c4ccc(O)cc4)CC3)o2)cs1 | -8 | ? | -3% | -1 | ? | ? | ?
O=[N+]([O-])c1ccccc1CNc1ccc(F)c(Cl)c1 | 1 | ? | 0% | 1 | 0% | 21µM* | ?
OCCN1CCN(C(=S)c2ccc(Cl)c(Cl)c2)CC1 | -5 | 19µM* | i | . | -7% | 5.4µM* | 13µM*
Cc1c(C=O)c2ccccc2n1Cc1ccccc1F | 3 | -1% | -3% | -1 | -1% | . | .
Fc1ccc(NCc2cccnc2)cc1F | -8 | 24µM* | -1% | . | ? | 13µM* | 27µM*
CC(C)CCP(=O)(O)c1ccccc1 | 4 | 0% | -5% | . | -11% | . | .
O=C(Cc1ccc(Cl)c(Cl)c1)Nc1cccc2ncccc12 | 1 | 11µM* | i | -12 | 7% | 11µM* | 11µM*
CCOc1cc(/C=C2\C(=O)NC(=O)N(C)C2=O)cc([N+](=O)[O-])c1O | -7 | 3% | -10% | ? | -1% | . | .
Cc1cc(O)ccc1Cl | 2 | . | . | . | . | . | .
O=C(Nc1ccncc1)Nc1ccc(F)c(Cl)c1 | -1 | ? | 7% | -1 | -1% | ? | ?
Cc1cc(C)nc(SCc2nnc(SCc3ccc([N+](=O)[O-])cc3)n2Cc2ccco2)n1 | 1 | ? | -4% | -7 | -2% | 11µM* | 15µM*
COc1ccc(N2C(=O)/C(=C/c3cccs3)NC2=S)cc1 | 5 | 15µM* | 4% | ? | 2% | 6µM* | 6µM*
Cc1ccc(O)c(C(=O)c2cc(C(=O)NCc3ccccc3)c(=O)n(Cc3ccccc3)c2)c1 | -4 | 8% | -2% | -6 | 36% | . | .
Cc1ccc([N+](=O)[O-])cc1NC(=O)Nc1ccc(S(N)(=O)=O)cc1 | -2 | 12µM* | 6% | 0 | ? | 13µM* | 27µM*
Nc1ncnc2c1ncn2[C@@H]1O[C@H](COP(=O)(O)OP(=O)(O)OP(=O)(O)O)[C@@H](O)[C@H]1O | -28 | ? | -11% | 155 | ? | -29% | ?
O=C(CSc1nnc(Cc2ccc(Cl)cc2)o1)Nc1ccccc1 | 2 | ? | -6% | 0 | -3% | ? | ?
O=[N+]([O-])c1ccc(O[C@@H]2O[C@H](CO)[C@@H](O)[C@H](O)[C@H]2F)c([N+](=O)[O-])c1 | -4 | . | . | . | . | . | .
SMILES | PI4K2A inh | Tb PFK inh-1 | Tb PGK inh | PI5P4K alpha inh | Pin1 inh | TbPFK ATP | Tb PFK inh-2
O=C(O)c1ccc(Nc2ncnc3c2cnn3Cc2ccccc2)cc1 | 3 | ? | 3% | . | 7% | ? | ?
Oc1ccc(/C=N/N=C/c2ccc(O)c(O)c2)cc1O | 0 | 2.7µM* | ? | -8 | 0% | ? | ?
O=[N+]([O-])c1ccc(N/N=C/c2ccc(O)c(O)c2O)c(S(=O)(=O)N2CCOCC2)c1 | -21 | ? | -1% | -98* | ? | ? | ?
Nc1ccccc1C(=O)OCC(=O)Nc1ccc(Br)cc1F | 1 | 2% | 6% | . | ? | . | .
S=C(c1ccc(Br)cc1)N1CCN(Cc2ccccc2)CC1 | 6 | ? | i | . | 6% | 8.5µM* | 27µM*
CSC(=NC#N)N1CCN(c2cccc(Cl)c2)CC1 | -3 | 17µM* | -1% | 16 | 1% | 21µM* | 11µM*
Fc1ccc(CCNCc2ccc(Br)cc2)cc1 | 0 | -8% | i | 1 | -8% | . | .
Cc1cc(OC(C)C(=O)NCC(O)c2ccccc2)c2c3c(c(=O)oc2c1)CCCC3 (configuration not stated) | 7 | -2% | -4% | -3 | 1% | . | .
N#Cc1sc(NCc2ccccn2)nc1Cl | 9 | ? | 3% | -2 | -1% | ? | ?
COc1cc2c(cc1OC)CN(C(=O)COc1ccccc1[N+](=O)[O-])CC2 | 6 | ? | 10% | 2 | 0% | 2% | -15%
CC(C)c1ccc(NC(=O)CCNC(=O)N2C[C@H]3C[C@@H](C2)c2cccc(=O)n2C3)cc1 | 2 | 0% | -4% | 2 | 4% | . | .
CC(C)C(=O)N1CCN(CCN=Cc2c(O)n(C)c(=O)n(C)c2=O)CC1 | 7 | 8% | -2% | . | 2% | . | .
Cc1cc(O)c(-c2cc(O)c(C)cc2O)cc1O | -2 | 12µM* | i | -67* | -7% | 3µM* | 8.5µM*
Cc1ccc(O)c(NC2=C(Cl)C(=O)N(Cc3ccccc3)C2=O)c1 | -5 | 24µM* | 2% | -20 | 0% | 11µM* | 19µM*
c1ccc2c(N3CCNCC3)nsc2c1 | 4 | -3% | -6% | 2 | -2% | . | .
CCN1C(=O)N/C(=C/c2ccc(C)o2)C1=O | -1 | 13µM* | -6% | -29 | 1% | ? | ?
COc1cccc(CNc2ccc(F)c([N+](=O)[O-])c2)c1O | 2 | ? | 3% | 2 | -2% | 19µM* | 30µM*
O=C(NNC(=O)c1cc2cc3ccccc3nc2s1)c1ccc(F)cc1 | -25 | ? | ? | -15 | 27% | ? | ?
COc1ccc(C2NCc3ccccc3-n3cccc32)cc1 (configuration not stated) | -6 | 0% | -3% | -3 | 1% | . | .
